From the supplement of paper PMC10646978 come the findings set out here.

Molecules are shown by their SMILES. ± gives the standard deviation.

One assay deals with RAW-Dual (murine macrophage reporter line). Description: NF-kB reporter (SEAP) activity fold change vs agonist alone; higher = enhanced NF-kB activity. The settings on record: modulator concentration 10 µM; agonist: CpG ODN 1826 0.5 ug/mL. Summed up:
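In 384-well plates holding 50 000 RAW-Dual murine macrophage reporter cells per well, compound at 10 μM final was pre-incubated for 1 hour at 37 °C, after which a PRR agonist was added overnight. Supernatant SEAP read with QUANTI-Blue at 620 nm absorbance reported NF-κB, and Lucia luciferase read with QUANTI-Luc luminescence reported IRF. Fold change values come from dividing each reporter signal by the mean of agonist-only control wells on the same plate, averaged over replicate plates with propagated errors.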
In the case of `CCCOc1ccc(C=CC(=O)Nc2ccc(S(=O)(=O)Nc3ncccn3)cc2)cc1OC`, the NF-kB reporter is 0.938 ± 0.077.
As for `CN(C)C1C(O)=C(C(N)=O)C(=O)C2(O)C(O)=C3C(=O)c4c(O)cccc4C(C)(O)C3CC12.Cl` (stereo not given), the NF-kB reporter was determined as 1.11 ± 0.097.
On the same count and under the same terms, the figure for `O=c1oc2cc(O)ccc2c2ccccc12` is 1.05 ± 0.12; for `CC(C)Oc1cccc(C(=O)NC(=S)N2CCN(c3ccc([N+](=O)[O-])cc3)CC2)c1` it is 0.83 ± 0.064.
Same read-out and setting: the value for `O=c1[nH]nc(Br)c(=O)[nH]1` was 1.04 ± 0.082.
Still for that read-out and setting: the value for `NC(CO)(CO)CO.O=C(c1ccccc1)c1ccc2n1CCC2C(=O)O` (stereo not given) was 0.916 ± 0.18.
Consider `O=C(NCCN1CCN(c2ccc(F)cc2)CC1)c1ccno1`, for which the NF-kB reporter was 1.04 ± 0.1.
On to `N[C@H](Cc1ccccc1)C(=O)O`, for which the NF-kB reporter was determined as 0.958 ± 0.074.
The same measure, in the same setting: the figure for `O=c1[nH]c(NN=Cc2c3ccccc3cc3ccccc23)nc2ccccc12` is 0.919 ± 0.085; for `Clc1ccc(Nc2nc3nonc3nc2NC2C3CC4CC(C3)CC2C4)cc1` (stereo not given) it is 1.15 ± 0.12; for `CCN(CC)CCOC(=O)C(c1ccccc1)C1CCCCC1.Cl` (stereo not given) it is 1.04 ± 0.08.
On the same count and under the same terms, the figure for `CCOC(C#CCN(CC)CC)(c1ccccc1)c1ccccc1.Cl` is 0.215 ± 0.018.
On the same count and under the same terms, the figure for `CCC(=O)c1c(O)cc(O)cc1O` is 1.03 ± 0.083; for `C[C@@H]1CCN(C(=O)CC#N)C[C@@H]1N(C)c1ncnc2[nH]ccc12.O=C(O)CC(O)(CC(=O)O)C(=O)O` it is 1.05 ± 0.29.
Take `Nc1ccc(O)c(C(=O)O)c1`: the NF-kB reporter worked out at 1.08 ± 0.089.
On to `COc1cc(C2CC3CC2C(C)C3(C)C)ccc1O` (stereo not given), for which the NF-kB reporter worked out at 0.638 ± 0.098.
As to `CCOc1ccc2nc(SC(c3ccccc3)c3ccccc3)sc2c1`, the NF-kB reporter came out at 1.01 ± 0.17.
Still for that read-out and setting: the value for `COc1c(C)cnc(Cn2cccc(-c3nc(C)no3)c2=O)c1C` was 0.826 ± 0.2; that for `COc1ccc(C=C(NC(=O)c2ccccc2)C(=O)NCCC(=O)OCc2ccccc2)cc1` was 0.996 ± 0.082.
The same measure, in the same setting: the value for `C=CCc1ccccc1OCC(O)CNC(C)C.Cl` (stereo not given) was 1 ± 0.24.
As for `COc1ccc(OC)c(S(=O)(=O)NCC2CC(=O)N(c3ccc(Cl)cc3)C2)c1` (stereo not given), the NF-kB reporter was 0.857 ± 0.039.
On the same count and under the same terms, the figure for `O=[N+]([O-])c1ccc(C=CC=Nc2ccc(-c3nc4ccccc4s3)c(O)c2)cc1` is 0.813 ± 0.06; for `c1ccc2nc3c(cc(N4CCOCC4)c4ccccc43)nc2c1` it is 0.92 ± 0.078; for `O=C(Cn1c(C(F)(F)F)nc2ccccc21)c1ccc(OC(F)F)cc1` it is 0.916 ± 0.086.
For the compound `CCN(CC)CCOCCOC(=O)C1(c2ccccc2)CCCC1` [Prestw-387], the NF-kB reporter turned out to be 0.668 ± 0.12.
As to `COCCNc1nc(SCC(=O)Nc2cccc(C(F)(F)F)c2)nc2ccccc12`, the NF-kB reporter was determined as 0.268 ± 0.022.
Same read-out and setting: the figure for `CC1(C)CC(=O)C2=C(C1)OC(N)=C(C#N)C21C(=O)Nc2ccc(Br)cc21` (stereo not given) is 0.954 ± 0.077.
The same measure, in the same setting: the figure for `O=c1c2ccccc2n(Cc2nc(-c3ccc(F)c(F)c3)no2)c(=O)n1C1CC1` is 0.84 ± 0.076; for `C[C@H](Oc1cc(-c2cnn(C3CCNCC3)c2)cnc1N)c1c(Cl)ccc(F)c1Cl` it is 0.85 ± 0.069; for `COc1ccc(Cl)cc1C(=O)NCCc1ccc(S(=O)(=O)NC(=O)NC2CCCCC2)cc1` it is 0.75 ± 0.067.
As for `CS(=O)(=O)NCc1cccc(Oc2ccc(F)cc2)c1`, the NF-kB reporter was determined as 1.03 ± 0.066.
Turning to `COc1cccc(-n2c(SCc3ccc(F)cc3)nc3c([nH]c4ccccc43)c2=O)c1`, the NF-kB reporter is 0.568 ± 0.034.
Same read-out and setting: the figure for `CCCCSc1nnc2c(n1)OC(c1cccc(O)c1)Nc1ccc(Br)cc1-2` (stereo not given) is 0.765 ± 0.063; for `Cl.Cl.Cn1cc(CNCC2CCN(c3ncc(C(=O)NO)cn3)CC2)c2ccccc21` it is 1.84 ± 0.11; for `O=C(NCCCCNC(=O)c1cncc(Br)c1)c1cncc(Br)c1` it is 0.947 ± 0.053.
Turning to `COC(=O)C1=CN(CC2CCCO2)C=C(C(=O)OC)C1c1cccc(F)c1` (stereo not given), the NF-kB reporter turned out to be 0.948 ± 0.21.
Regarding `COc1ccc(OC)c2sc(NC(=O)C(C)C)nc12`, the NF-kB reporter amounted to 0.97 ± 0.075.
The same measure, in the same setting: the value for `CCOC(=O)CC(C(=O)OCC)P(=O)(c1ccccc1)c1ccccc1` (stereo not given) was 0.85 ± 0.048; that for `CC1CC(=O)C2=C(C1)OC(N)=C(C#N)C2c1ccc(Cl)cc1` (stereo not given) was 0.905 ± 0.093; that for `CC(=O)OC(OC(C)=O)c1ccc([N+](=O)[O-])cc1` was 1.16 ± 0.094.

The assay is the same for the next values; noted with them: modulator concentration 10 µM; agonist: LPS 0.1 ug/mL.
On to `CCCOc1ccc(C=CC(=O)Nc2ccc(S(=O)(=O)Nc3ncccn3)cc2)cc1OC`, for which the NF-kB reporter came out at 1.03 ± 0.06.
On to `CN(C)C1C(O)=C(C(N)=O)C(=O)C2(O)C(O)=C3C(=O)c4c(O)cccc4C(C)(O)C3CC12.Cl` (stereo not given), for which the NF-kB reporter was found to be 1 ± 0.053.
With `O=c1oc2cc(O)ccc2c2ccccc12`, the NF-kB reporter stood at 0.932 ± 0.085.
On the same count and under the same terms, the figure for `CC(C)Oc1cccc(C(=O)NC(=S)N2CCN(c3ccc([N+](=O)[O-])cc3)CC2)c1` is 0.943 ± 0.053.
As to `O=c1[nH]nc(Br)c(=O)[nH]1`, the NF-kB reporter is 1.1 ± 0.09.
Still for that read-out and setting: the figure for `NC(CO)(CO)CO.O=C(c1ccccc1)c1ccc2n1CCC2C(=O)O` (stereo not given) is 1.05 ± 0.087; for `O=C(NCCN1CCN(c2ccc(F)cc2)CC1)c1ccno1` it is 0.965 ± 0.077.
Take `N[C@H](Cc1ccccc1)C(=O)O`: the NF-kB reporter was found to be 1.05 ± 0.052.
Same read-out and setting: the figure for `O=c1[nH]c(NN=Cc2c3ccccc3cc3ccccc23)nc2ccccc12` is 1.03 ± 0.061; for `Clc1ccc(Nc2nc3nonc3nc2NC2C3CC4CC(C3)CC2C4)cc1` (stereo not given) it is 1.15 ± 0.07; for `CCN(CC)CCOC(=O)C(c1ccccc1)C1CCCCC1.Cl` (stereo not given) it is 0.861 ± 0.076.
On to `CCOC(C#CCN(CC)CC)(c1ccccc1)c1ccccc1.Cl`, for which the NF-kB reporter came to 0.353 ± 0.049.
Same read-out and setting: the figure for `CCC(=O)c1c(O)cc(O)cc1O` is 1.1 ± 0.055.
Same read-out and setting: the figure for `C[C@@H]1CCN(C(=O)CC#N)C[C@@H]1N(C)c1ncnc2[nH]ccc12.O=C(O)CC(O)(CC(=O)O)C(=O)O` is 0.628 ± 0.047; for `Nc1ccc(O)c(C(=O)O)c1` it is 0.898 ± 0.12; for `COc1cc(C2CC3CC2C(C)C3(C)C)ccc1O` (stereo not given) it is 0.716 ± 0.052.
The same measure, in the same setting: the value for `CCOc1ccc2nc(SC(c3ccccc3)c3ccccc3)sc2c1` was 0.967 ± 0.099; that for `COc1c(C)cnc(Cn2cccc(-c3nc(C)no3)c2=O)c1C` was 0.937 ± 0.092.
For `COc1ccc(C=C(NC(=O)c2ccccc2)C(=O)NCCC(=O)OCc2ccccc2)cc1`, the NF-kB reporter came out at 1.04 ± 0.096.
On to `C=CCc1ccccc1OCC(O)CNC(C)C.Cl` (stereo not given), for which the NF-kB reporter is 0.957 ± 0.14.
Still for that read-out and setting: the figure for `COc1ccc(OC)c(S(=O)(=O)NCC2CC(=O)N(c3ccc(Cl)cc3)C2)c1` (stereo not given) is 0.968 ± 0.12; for `O=[N+]([O-])c1ccc(C=CC=Nc2ccc(-c3nc4ccccc4s3)c(O)c2)cc1` it is 1.04 ± 0.067; for `c1ccc2nc3c(cc(N4CCOCC4)c4ccccc43)nc2c1` it is 1.04 ± 0.062.
In the case of `O=C(Cn1c(C(F)(F)F)nc2ccccc21)c1ccc(OC(F)F)cc1`, the NF-kB reporter came out at 1.07 ± 0.084.
In the case of `CCN(CC)CCOCCOC(=O)C1(c2ccccc2)CCCC1` [Prestw-387], the NF-kB reporter was found to be 1.14 ± 0.12.
As for `COCCNc1nc(SCC(=O)Nc2cccc(C(F)(F)F)c2)nc2ccccc12`, the NF-kB reporter is 0.549 ± 0.051.
Still for that read-out and setting: the figure for `CC1(C)CC(=O)C2=C(C1)OC(N)=C(C#N)C21C(=O)Nc2ccc(Br)cc21` (stereo not given) is 1.05 ± 0.08; for `O=c1c2ccccc2n(Cc2nc(-c3ccc(F)c(F)c3)no2)c(=O)n1C1CC1` it is 1.21 ± 0.096; for `C[C@H](Oc1cc(-c2cnn(C3CCNCC3)c2)cnc1N)c1c(Cl)ccc(F)c1Cl` it is 0.896 ± 0.11.
Still for that read-out and setting: the value for `COc1ccc(Cl)cc1C(=O)NCCc1ccc(S(=O)(=O)NC(=O)NC2CCCCC2)cc1` was 0.932 ± 0.056.
Take `CS(=O)(=O)NCc1cccc(Oc2ccc(F)cc2)c1`: the NF-kB reporter was determined as 0.955 ± 0.079.
Same read-out and setting: the value for `COc1cccc(-n2c(SCc3ccc(F)cc3)nc3c([nH]c4ccccc43)c2=O)c1` was 1.14 ± 0.077.
Regarding `CCCCSc1nnc2c(n1)OC(c1cccc(O)c1)Nc1ccc(Br)cc1-2` (stereo not given), the NF-kB reporter turned out to be 0.954 ± 0.073.
On the same count and under the same terms, the value for `Cl.Cl.Cn1cc(CNCC2CCN(c3ncc(C(=O)NO)cn3)CC2)c2ccccc21` was 1.72 ± 0.15; that for `O=C(NCCCCNC(=O)c1cncc(Br)c1)c1cncc(Br)c1` was 0.973 ± 0.095; that for `COC(=O)C1=CN(CC2CCCO2)C=C(C(=O)OC)C1c1cccc(F)c1` (stereo not given) was 0.907 ± 0.084.
With `COc1ccc(OC)c2sc(NC(=O)C(C)C)nc12`, the NF-kB reporter amounted to 1.02 ± 0.059.
Same read-out and setting: the figure for `CCOC(=O)CC(C(=O)OCC)P(=O)(c1ccccc1)c1ccccc1` (stereo not given) is 0.943 ± 0.086; for `CC1CC(=O)C2=C(C1)OC(N)=C(C#N)C2c1ccc(Cl)cc1` (stereo not given) it is 1.06 ± 0.075; for `CC(=O)OC(OC(C)=O)c1ccc([N+](=O)[O-])cc1` it is 1.06 ± 0.069.
